The source made the active and inactive calls. Unless noted, no rule for the calls is given here.
Experiments:
[1] = anti-His antibody binders, primary screen, artefact control for SMM control protein annotation, biochemical, small-molecule microarray, 635 nm fluorescence (AID 1128); conditions: anti-His Alexa647 antibody binding, higher = more signal;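 also: score merges feature fluorescence with signal-to-noise for each printed compound spot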
[2] = tested on: Human papillomavirus type 1a E7 protein (residues 1-88); test: HPV1a E7 small-molecule binders, primary screen, biochemical, small-molecule microarray, residues 1-88, 635 nm (AID 1129); conditions: small-molecule microarray binding, fluorescence 635 nm; higher = more signal
[3] = molecular target: Focal adhesion kinase 1 (Homo sapiens) (UniProt Q05397); test: small-molecule microarray binders of FAK, primary screen, biochemical, 635/667 nm fluorescence, BSA, DTT (AID 1130); conditions: PTK2 binding, 635 nm fluorescence, higher = more signal;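 also: composite of spot emission at 667 nm and signal to noise over triplicate slides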
[4] = tested on: Fibrinogen (Alexa647-labelled); test: fibrinogen binders on compound microarrays, profiling panel, artefact control for SMM control-protein annotation, biochemical, small-molecule microarray, 635/667 nm fluorescence (AID 1131); conditions: fibrinogen-A647 binding fluorescence, higher = more signal;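 also: z-score merges 667 nm fluorescence with per-spot signal-to-noise over triplicate slides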
[5] = molecular target: Follistatin (Homo sapiens) (UniProt P19883); test: follistatin binders on small-molecule microarrays, primary screen, biochemical, small-molecule microarray, 635/667 nm fluorescence (AID 1132); conditions: FST binding, 635 nm fluorescence, higher = more signal
[6] = molecular target: Fibroblast growth factor 2 (Homo sapiens) (UniProt P09038); test: FGF2 binders on small-molecule microarrays, primary screen, biochemical, small-molecule microarray, 635/667 nm fluorescence (AID 1133); conditions: small-molecule microarray binding, FGF2, fluorescence 635/667; higher = more signal
[7] = mitochondrial membrane potential change in A549 cells, profiling panel, cell-based, JC-1 fluorescence, basal, 24 h, 100 nL (AID 1138); conditions: higher = more signal;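 also: A549 lung adenocarcinoma cells under basal conditions with no added stimulus; test concentration not given here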
Lefty1 = Lefty1 binders on small-molecule microarrays, primary screen, biochemical, small-molecule microarray, 635/667 nm fluorescence (AID 1139); conditions: small-molecule microarray binding, fluorescence 635/667; higher = more signal
[8] = tested on: wheat germ agglutinin (Triticum aestivum), Alexa647-labelled; test: wheat germ agglutinin binders on compound microarrays, profiling panel, artefact control for SMM control-protein annotation, biochemical, small-molecule microarray, 635/667 nm fluorescence (AID 1140); conditions: WGA-A647 binding, 635 nm fluorescence, higher = more signal;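 also: score merges 667 nm feature emission with signal to noise over triplicate slides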
[9] = molecular target: Luciferin 4-monooxygenase (Photinus pyralis) (UniProt P08659); test: firefly luciferase enzyme inhibitors, primary screen, biochemical, luminescence, purified enzyme, 2006 set (AID 1141); conditions: SteadyGlo luminescence, 30 min, higher = more signal, called active from +8 up or from −8 down;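 also: cell-free assay with purified firefly luciferase at 100 ng per well in PBS; test concentration not given here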
[10] = tested on: Wnt5a (protein binding on small-molecule microarray); test: Wnt5a binders on small-molecule microarray, primary screen, biophysical, 635/667 nm fluorescence (AID 1142); conditions: 635 nm fluorescence, higher = more signal;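 also: fluorescence read at 667 nm with signal to noise per printed feature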
[11] = cell viability in Huh7 cells, primary screen, cytotoxicity control for HCV replication inhibitor project, CellTiter-Glo luminescence, basal, 48 h (AID 1143); conditions: Huh7 HCV replicon, higher = more signal, called active from +8 up or from −8 down;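 also: Huh7 hepatoma cells carrying a hepatitis C replication reporter with no stimulus; test concentration not given here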
[12] = P. aeruginosa biofilm formation inhibitors, primary screen, PAO1 strain, BacTiter-Glo luminescence, LB-PBS (AID 1144); conditions: 12 h, higher = more signal
[13] = CREB reporter modulators without forskolin, primary screen, cell-based, PC12, CRE-LacZ reporter, unstimulated (AID 1145); conditions: no forskolin, luminescence, 4.5 h, higher = more signal, called active from +8 up or from −8 down
[14] = CREB reporter modulators under forskolin, primary screen, cell-based, PC12, CRE-LacZ reporter, forskolin-stimulated (AID 1146); conditions: luminescence, 4.5 h, higher = more signal, called active from +8 up or from −8 down;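 also: PC12 cells with 6xCRE LacZ reporter stimulated by forskolin 10 µM; beta-galactosidase reporter signal reflecting CREB driven transcription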
[15] = molecular target: Streptavidin (Streptomyces avidinii) (UniProt P22629); test: streptavidin binders on small-molecule microarray, primary screen, artefact control for SMM compound annotation, biophysical, 635/667 nm fluorescence (AID 1147); conditions: streptavidin binding, higher = more signal;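 also: signal reflects streptavidin binding to arrayed compounds as a control protein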
[16] = small-molecule binders of probe aInhba, primary screen, biochemical, small-molecule microarray, 635/667 nm fluorescence (AID 1148); conditions: higher = more signal;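 also: score merges 667nm spot fluorescence with signal-to-noise for antibody binding to printed compounds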
Torsin-1A (Homo sapiens) [17] = molecular target: Torsin-1A (Homo sapiens) (UniProt O14656); test: torsin A binders from cell lysate, primary screen, small-molecule microarray, wild-type, 635/667 nm (AID 1149); conditions: COS7 hTOR1A-WT lysate, 635 nm fluorescence, higher = more signal
Torsin-1A (Homo sapiens) [18] = molecular target: Torsin-1A (Homo sapiens) (UniProt O14656); test: small-molecule binders of mutant TOR1A in lysate, primary screen, cell lysate, small-molecule microarray, COS7 lysate, 635/667 nm fluorescence (AID 1150); conditions: COS7 hTOR1A mutant lysate, 635 nm fluorescence, higher = more signal;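 also: score pools 667 nm emission and signal to noise measuring lysate protein binding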
[19] = tested on: Sonic hedgehog protein (Shh); test: small-molecule binders of Shh protein, primary screen, biochemical, small-molecule microarray, 635/667 nm fluorescence (AID 1151); conditions: small-molecule microarray binding, 635 nm fluorescence; higher = more signal;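 also: Shh protein binding to compounds spotted on small-molecule microarray slides; score combines spot fluorescence intensity with signal-to-noise across triplicate slides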

Sequence of Focal adhesion kinase 1 (Homo sapiens) (Q05397 whole entry, looked up): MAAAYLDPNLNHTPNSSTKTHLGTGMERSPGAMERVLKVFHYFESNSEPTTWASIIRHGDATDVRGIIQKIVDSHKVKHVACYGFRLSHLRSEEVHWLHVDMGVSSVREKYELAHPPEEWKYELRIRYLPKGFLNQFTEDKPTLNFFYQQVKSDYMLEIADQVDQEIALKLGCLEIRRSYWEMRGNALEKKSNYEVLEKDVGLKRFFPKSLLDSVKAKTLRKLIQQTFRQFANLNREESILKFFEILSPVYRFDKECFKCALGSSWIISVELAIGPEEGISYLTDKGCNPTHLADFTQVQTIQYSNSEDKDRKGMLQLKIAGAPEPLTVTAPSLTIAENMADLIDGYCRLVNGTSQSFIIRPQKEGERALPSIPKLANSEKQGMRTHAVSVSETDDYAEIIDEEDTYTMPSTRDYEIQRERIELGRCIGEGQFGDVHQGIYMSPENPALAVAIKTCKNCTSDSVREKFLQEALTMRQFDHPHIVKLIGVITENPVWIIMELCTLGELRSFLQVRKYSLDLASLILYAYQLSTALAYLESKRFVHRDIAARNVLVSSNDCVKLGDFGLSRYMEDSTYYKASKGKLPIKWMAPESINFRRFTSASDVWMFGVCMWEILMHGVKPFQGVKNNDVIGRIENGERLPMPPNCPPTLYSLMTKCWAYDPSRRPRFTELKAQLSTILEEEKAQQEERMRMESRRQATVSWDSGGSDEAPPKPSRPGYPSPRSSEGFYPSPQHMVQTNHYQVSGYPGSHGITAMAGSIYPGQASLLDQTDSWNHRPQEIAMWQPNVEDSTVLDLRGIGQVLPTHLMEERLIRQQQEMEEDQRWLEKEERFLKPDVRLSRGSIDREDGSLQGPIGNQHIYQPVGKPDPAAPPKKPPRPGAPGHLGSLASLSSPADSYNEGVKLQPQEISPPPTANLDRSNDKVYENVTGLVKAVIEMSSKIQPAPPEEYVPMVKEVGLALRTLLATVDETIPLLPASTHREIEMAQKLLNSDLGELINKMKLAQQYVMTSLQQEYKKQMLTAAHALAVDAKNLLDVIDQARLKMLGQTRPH
Sequence of Follistatin (Homo sapiens) (P19883 whole entry, looked up): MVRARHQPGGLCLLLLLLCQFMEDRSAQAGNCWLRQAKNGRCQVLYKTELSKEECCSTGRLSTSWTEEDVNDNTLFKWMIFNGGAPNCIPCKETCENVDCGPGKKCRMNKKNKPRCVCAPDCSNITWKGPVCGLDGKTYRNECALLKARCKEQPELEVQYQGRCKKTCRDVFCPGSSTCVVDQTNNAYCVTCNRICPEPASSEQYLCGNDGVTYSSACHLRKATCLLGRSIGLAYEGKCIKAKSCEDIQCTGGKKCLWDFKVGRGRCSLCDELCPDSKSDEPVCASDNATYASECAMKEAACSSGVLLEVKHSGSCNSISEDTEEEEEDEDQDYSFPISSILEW
Sequence of Torsin-1A (Homo sapiens) (O14656 whole entry, looked up): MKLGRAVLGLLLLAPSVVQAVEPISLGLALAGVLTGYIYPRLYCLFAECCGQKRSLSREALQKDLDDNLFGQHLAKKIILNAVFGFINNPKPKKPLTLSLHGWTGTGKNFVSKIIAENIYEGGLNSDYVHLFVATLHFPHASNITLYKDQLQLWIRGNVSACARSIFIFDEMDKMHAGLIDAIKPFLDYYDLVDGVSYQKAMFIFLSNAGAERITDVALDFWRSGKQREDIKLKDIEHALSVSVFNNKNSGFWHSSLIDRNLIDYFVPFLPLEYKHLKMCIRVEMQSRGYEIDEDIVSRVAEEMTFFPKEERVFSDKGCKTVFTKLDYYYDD
Sequence of Luciferin 4-monooxygenase (Photinus pyralis) (P08659 whole entry, looked up): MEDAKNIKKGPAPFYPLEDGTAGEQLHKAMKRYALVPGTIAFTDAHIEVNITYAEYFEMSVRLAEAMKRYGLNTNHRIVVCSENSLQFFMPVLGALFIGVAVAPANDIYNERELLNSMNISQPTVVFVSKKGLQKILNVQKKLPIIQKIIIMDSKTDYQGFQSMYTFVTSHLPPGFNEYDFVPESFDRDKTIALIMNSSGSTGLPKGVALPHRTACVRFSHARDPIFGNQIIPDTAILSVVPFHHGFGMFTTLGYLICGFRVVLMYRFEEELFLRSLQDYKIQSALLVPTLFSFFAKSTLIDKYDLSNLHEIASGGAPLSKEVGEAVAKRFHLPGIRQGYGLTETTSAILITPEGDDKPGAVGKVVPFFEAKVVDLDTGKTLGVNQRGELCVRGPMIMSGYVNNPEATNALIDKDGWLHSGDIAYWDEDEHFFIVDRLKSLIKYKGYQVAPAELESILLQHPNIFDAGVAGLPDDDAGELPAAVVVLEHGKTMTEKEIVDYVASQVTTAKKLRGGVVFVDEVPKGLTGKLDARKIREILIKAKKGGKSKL
Sequence of Fibroblast growth factor 2 (Homo sapiens) (P09038 whole entry, looked up): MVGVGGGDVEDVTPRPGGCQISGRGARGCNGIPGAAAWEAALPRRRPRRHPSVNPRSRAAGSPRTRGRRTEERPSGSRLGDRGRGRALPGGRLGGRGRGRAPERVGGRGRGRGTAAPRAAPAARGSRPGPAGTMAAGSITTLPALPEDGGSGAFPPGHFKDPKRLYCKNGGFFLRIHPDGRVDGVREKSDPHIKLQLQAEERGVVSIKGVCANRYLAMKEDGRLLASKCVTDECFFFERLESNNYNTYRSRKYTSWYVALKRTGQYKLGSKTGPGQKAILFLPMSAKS
Sequence of Streptavidin (Streptomyces avidinii) (P22629 whole entry, looked up): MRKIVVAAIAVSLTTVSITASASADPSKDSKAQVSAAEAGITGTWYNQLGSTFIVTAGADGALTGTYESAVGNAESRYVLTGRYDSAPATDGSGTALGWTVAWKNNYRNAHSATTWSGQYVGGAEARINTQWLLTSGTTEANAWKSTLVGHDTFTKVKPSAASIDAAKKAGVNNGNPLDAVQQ

| SMILES | composite z-score [1] | composite z-score [2] | composite z-score [3] | composite z-score [4] | composite z-score [5] | composite z-score [6] | z-score [7] | composite z-score (Lefty1) | composite z-score [8] | z-score [9] | composite z-score [10] | z-score [11] | z-score [12] | z-score [13] | z-score [14] | composite z-score [15] | composite z-score [16] | composite z-score (Torsin-1A (Homo sapiens) [17]) | composite z-score (Torsin-1A (Homo sapiens) [18]) | composite z-score [19] |
| --- | --- | --- | --- | --- | --- | --- | --- | --- | --- | --- | --- | --- | --- | --- | --- | --- | --- | --- | --- | --- |
| COc1ccc([Si](C)(C)[C@@H]2[C@@H](CC(=O)N3Cc4ccccc4C[C@H]3CO)O[C@]3(C(=O)N(C)c4ccccc43)[C@H]2C)cc1 | 1.94 | 1.17 | 0.0712 | 0.855 | 1.52 | 1.68 | 0.0779 | 1.57 | 1.02 | -0.497 (inactive) | 0.269 | -7.08 (inactive) | -1.58 (inactive) | 10.2 (active) | -1.92 (inactive) | 1.64 | 0.189 | 0.783 | 0.741 | 2.03 |
| O=C1OCCC=C[C@H]2OC34C=CCN(Cn5nnc6ccccc65)C(=O)[C@H]3N(CCCCCCO)C(=O)[C@@H]4C12 (stereo not given in full) | -0.832 | -0.48 | -0.235 | -0.907 | -1.29 | -1.24 | 0.324 | -1.28 | -1.07 | -0.718 (inactive) | -0.512 | 0.523 (inactive) | 0.863 (inactive) | 0.191 (inactive) | 0.0417 (inactive) | -1.12 | -0.561 | -0.103 | -0.0648 | -0.643 |
| COC(=O)c1nc2oc1CC[C@@H](CO)NC(=O)N(C)Cc1cnnn1C[C@H](Cc1ccccc1)NC2=O | -0.0727 | -0.405 | -0.302 | 0.779 | -0.701 | -0.403 | 0.9 | -0.281 | 1.03 | 0.782 (inactive) | -0.202 | -0.0922 (inactive) | -1.19 (inactive) | 0.484 (inactive) | -0.826 (inactive) | -0.65 | -0.268 | -0.182 | -0.533 | 0.272 |
| C=CCC(OC(C)=O)[C@@H]1[C@@H](N(Cc2ccc(-c3ccccc3)cc2)C(=O)Cc2ccc(F)cc2)c2cc(OCCCO)ccc2N1C(=O)Cc1ccc(OC)cc1 (stereo not given in full) | -0.148 | -0.212 | 0.328 | 0.397 | 0.508 | -0.472 | 0.626 | -0.0463 | 0.687 | -0.51 (inactive) | 0.205 | 0.145 (inactive) | 0.729 (inactive) | 1.25 (inactive) | 1.1 (inactive) | 0.586 | -0.128 | 0.106 | -0.751 | 0.164 |
| O=c1n(-c2ccccc2)c(=O)n2n1CC(COc1ccccc1)=C([C@H](O)CCc1ccccc1)[C@@H]2CO | 0.308 | 0.0864 | -0.18 | 0.783 | 0.415 | 1.14 | 0.77 | 0.635 | 0.576 | -1.35 (inactive) | -0.0748 | -2.16 (inactive) | -0.496 (inactive) | 1.49 (inactive) | -0.373 (inactive) | -0.275 | -0.0618 | 0.8 | -0.119 | 0.426 |
| Cc1cc(C)cc(N2C(=O)CSC2c2cccc([N+](=O)[O-])c2)c1 (stereo not given) | 2.27 | 1.22 | 1.55 | 1.03 | 0.45 | 0.963 | 0.492 | 1.53 | 1.1 | -0.992 (inactive) | 0.423 | -0.894 (inactive) | 0.75 (inactive) | -0.438 (inactive) | -1.04 (inactive) | 1.2 | 0.0506 | 0.337 | 0.526 | 0.899 |
| O=C1N(Cc2ccccc2)Cc2ccccc2[C@@H]2OC(c3ccc(OCCCO)cc3)=N[C@]12CCS(=O)(=O)c1ccccc1 | 0.624 | 1.19 | 0.389 | 0.768 | 0.953 | 1.4 | -0.461 | -0.0333 | 1.04 | -0.929 (inactive) | 0.534 | -2.33 (inactive) | 0.245 (inactive) | 3.78 (inactive) | -0.832 (inactive) | 0.379 | 0.0742 | 0.529 | 0.489 | 1.42 |
| CN1C(=O)C2C=CC(C(O)c3cccc(O)c3)N(Nc3ccccc3)C2C1=O (stereo not given) | 0.71 | 0.545 | 0.214 | 0.441 | 0.214 | -0.191 | 1.19 | 0.152 | 0.275 | 0.991 (inactive) | 0.0652 | 0.656 (inactive) | 0.373 (inactive) | 0.0501 (inactive) | 0.233 (inactive) | -0.404 | 0.142 | -0.379 | 0.548 | -0.128 |
| [N-]=[N+]=Nc1ccccc1C[C@]1(C(N)=O)N=C(c2ccc(OCCCO)cc2)O[C@H]1c1ccccc1N=[N+]=[N-] | 1.91 | 1.21 | -0.0221 | 0.941 | 0.228 | 0.132 | -0.777 | -0.24 | 0.448 | -4.76 (inactive) | 0.611 | -4.95 (inactive) | -0.783 (inactive) | 1.6 (inactive) | -1.25 (inactive) | 1.22 | 0.189 | 0.747 | 0.986 | -0.191 |

Reference: PubChem BioAssay
